{"source": "PubChem BioAssay AID485360", "about": "(National Center for Advancing Translational Sciences (NCATS), 2010)", "note": "The whole screen tested about 230,000 compounds, of which about 1,500 (0.65%) were called active. Entries that show only a call come without a potency. Not shown: some 3% with an inconclusive outcome. Calls come from the whole dose curve; as a rule, active = well fitted inhibition curve with a large enough effect; inconclusive = small, poorly fitted or top-dose-only effect; inactive = no such curve, though single readings can be large or run the other way. For the sample, actives were picked, then their nearest neighbours and some compounds at random. Potency is the fitted concentration of half-maximal effect.", "data": [{"molecular_target": "Lethal(3)malignant brain tumor-like protein 1 (Homo sapiens) (UniProt Q9Y468)", "sequence (Q9Y468 whole entry, looked up)": "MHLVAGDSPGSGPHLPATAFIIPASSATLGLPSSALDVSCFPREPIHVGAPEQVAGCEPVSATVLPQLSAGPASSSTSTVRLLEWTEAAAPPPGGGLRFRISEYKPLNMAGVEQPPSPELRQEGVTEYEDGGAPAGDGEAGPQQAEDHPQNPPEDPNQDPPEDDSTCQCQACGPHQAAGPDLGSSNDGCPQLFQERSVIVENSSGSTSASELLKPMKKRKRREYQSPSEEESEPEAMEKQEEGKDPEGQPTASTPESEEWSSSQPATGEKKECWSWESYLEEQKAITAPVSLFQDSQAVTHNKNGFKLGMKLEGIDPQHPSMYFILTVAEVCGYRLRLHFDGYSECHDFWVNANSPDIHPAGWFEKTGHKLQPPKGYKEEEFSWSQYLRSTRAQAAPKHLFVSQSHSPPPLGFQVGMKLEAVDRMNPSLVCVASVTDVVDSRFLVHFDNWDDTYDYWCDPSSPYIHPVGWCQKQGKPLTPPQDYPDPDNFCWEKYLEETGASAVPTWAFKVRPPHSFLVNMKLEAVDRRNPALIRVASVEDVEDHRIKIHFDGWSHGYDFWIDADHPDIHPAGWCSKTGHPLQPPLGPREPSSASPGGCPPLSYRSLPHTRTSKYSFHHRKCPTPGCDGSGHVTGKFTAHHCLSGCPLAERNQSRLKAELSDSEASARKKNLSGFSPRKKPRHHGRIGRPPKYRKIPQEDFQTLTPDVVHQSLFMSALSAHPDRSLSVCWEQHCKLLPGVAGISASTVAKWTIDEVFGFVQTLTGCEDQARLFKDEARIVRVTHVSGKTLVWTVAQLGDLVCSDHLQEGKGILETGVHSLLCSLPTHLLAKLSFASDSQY", "experiment": "qHTS Assay for the Inhibitors of L3MBTL1; note: nearly all actives have a fitted effect of over 60% in size", "conditions": "AlphaScreen L3MBTL1–H3K9me1 peptide binding; series mostly up to 57.1 µM", "description": "The histone code is comprised of many post-translational modifications that occur mainly in histone tail peptides. The identity and location of these marks are read by a variety of histone binding proteins that are emerging as important regulators of cellular differentiation and development and are increasingly being implicated in numerous disease states. Small molecule probes that disrupt the interaction between histone binding proteins and chromatin would enable a systematic chemical biology study of proteins that read the histone code and could potentially reveal new targets for drug discovery. However, no such small molecules are known. This dearth of quality molecular probes can largely be attributed to the novelty of the target class and the lack of screening assays. This proposal details the development of the first high-throughput screening assay for the discovery of inhibitors of methyl-lysine binding proteins and how it can be be used to initiate a full-scale discovery effort for antagonists of histone binding proteins. Specifically, this work focuses on an AlphaScreen(tm)-based HTS assay for Malignant Brain Tumor (MBT) domain-containing proteins, which bind to the lower methylation states of lysine residues present in histone tail peptides.\nTo each well, 2 uL of L3MBTL1 protein (final 50 nM) and 1 uL biotinylated histone peptide monomethylated at Lys9 [b-AHA-H3(1-15)K9me1] (final 75 nM) was added using a nanoliter dispenser. Formation of a protein-peptide complex proceeded at room temperature for 30 min. A Kalypsys pin-tool was employed to transfer 23 nL of library compound solution in DMSO to each well. Cefsulodin, found in a pilot screen of the LOPAC library to be a weak inhibitor of L3MBTL1 binding, was used as an intraplate control with a 16-point titration in duplicate. Following a 30 min incubation of the protein-peptide complex with compounds at room temperature, a mixture of 40 ug/mL each streptavidin-coated donor and nickel chelate acceptor AlphaScreen beads (final 10 ug/mL) was added in a 1 uL dispense for a final volume of 4 uL. Plates were incubated, protected from the light for 30 min at room temperature. Microplates were then be read on an EnVision multilabel plate reader using the 1,536 plate HTS AlphaScreen aperture (excitation time 80 ms, measurement time 240 ms).", "values": [{"compound": "CCN(CC)c1ccc([N+](=O)[O-])c2cccnc12", "Potency": "10 µM (active)"}, {"compound": "Cc1c(C(=O)O)cccc1-n1c(C)cc(/C=C2\\C(=O)NC(=O)N(c3ccc4c(c3)OCO4)C2=O)c1C", "Potency": "14.1 µM (active)"}, {"compound": "Cc1cccc(N2C(=O)NC(=O)/C(=C\\c3cnn(-c4ccccc4)c3)C2=O)c1", "Potency": "inactive"}, {"compound": "CCN(CC)C(=O)Oc1ccc(NC(=O)N2CCOCC2)cc1", "Potency": "inactive"}, {"compound": "Oc1ccc2c3c1OC1[C@H](O)CC[C@@]4(O)[C@@H](C2)N(CC2CC2)CC[C@]314", "note": "(stereo not given in full)", "Potency": "inactive"}, {"compound": "Cc1ccc(-n2c(C)cc(/C=C3\\C(=O)NC(=O)N(C)C3=O)c2C)cc1C", "Potency": "inactive"}, {"compound": "COCCNC(=O)CN1C2CCC1CC(O)(c1cccnc1)C2", "note": "(stereo not given)", "Potency": "inactive"}, {"compound": "Cc1ccnc(-n2c(C)cc(/C=C3\\C(=O)NC(=S)N(C)C3=O)c2C)c1", "Potency": "inactive"}, {"compound": "Cc1nc2ccccc2c(=O)n1-c1ccc(Cl)cc1Cl", "Potency": "inactive"}, {"compound": "COc1ccc(-c2nn(CCC#N)cc2C(=O)Nc2ccc(C(C)=O)cc2)cc1", "Potency": "inactive"}, {"compound": "Cc1c(Oc2cc(NN3CCCCC3)c([N+](=O)[O-])cc2[N+](=O)[O-])cccc1[N+](=O)[O-]", "Potency": "inactive"}, {"compound": "Cc1cc(/C=C2/C(=O)NC(=O)N(Cc3ccco3)C2=O)c(C)n1-c1ccc(C(=O)O)cc1", "Potency": "15.8 µM (active)"}, {"compound": "O=C(NC(=S)N1C[C@H]2C[C@H](C1)c1cccc(=O)n1C2)c1ccc(F)cc1", "Potency": "inactive"}, {"compound": "COC(=O)C1=C(c2ccc(F)cc2F)C[C@@H]2CC[C@H]1N2C(=O)NC1CC1", "Potency": "inactive"}, {"compound": "CN(C)CCN(CC1CCCN(Cc2ccccc2F)C1)C(=O)Cc1ccc(F)c(F)c1", "note": "(stereo not given)", "Potency": "inactive"}, {"compound": "O=C(OCC1O[C@@H](OC(=O)c2cc(O)c(O)c(O)c2)[C@@H](OC(=O)c2cc(O)c(O)c(O)c2)[C@@H](OC(=O)c2cc(O)c(O)c(O)c2)[C@@H]1OC(=O)c1cc(O)c(O)c(O)c1)c1cc(O)c(O)c(O)c1", "note": "(stereo not given in full)", "Potency": "0.178 µM (active)"}, {"compound": "Cc1ccccc1N1C(=O)NC(=O)/C(=C\\c2cc(C)n(C)c2C)C1=O", "Potency": "inactive"}, {"compound": "COc1cccc(N2C(=O)NC(=O)/C(=C\\c3ccc([N+](=O)[O-])s3)C2=O)c1", "Potency": "20 µM (active)"}, {"compound": "Cn1cc(C(=O)OCC(=O)N2CCCC2)c2ccccc21", "Potency": "inactive"}, {"compound": "O=c1[nH]c(O)c(C=Nc2cc(F)cc(F)c2)c(=O)[nH]1", "Potency": "inactive"}, {"compound": "COC(=O)C1=C(c2ccc(Cl)c(C(F)(F)F)c2)C[C@@H]2CC[C@H]1N2C(=O)NC1CC1", "Potency": "inactive"}, {"compound": "O=C1NC(=O)N(c2ccccc2)C(=O)/C1=C/c1ccc([N+](=O)[O-])s1", "Potency": "17.8 µM (active)"}, {"compound": "CN(C)C(=O)Oc1ccc(NC(=O)N2CCOCC2)cc1", "Potency": "inactive"}, {"compound": "O=C1NC(=O)N(c2ccc(F)cc2)C(=O)/C1=C/c1ccc2c(c1)CCCN2Cc1ccccc1", "Potency": "inactive"}, {"compound": "O=C(c1ccccc1[N+](=O)[O-])N1CCC2(CC1)OCCO2", "Potency": "inactive"}, {"compound": "COC(=O)C1=C(c2ccc(C(C)=O)cc2)C[C@@H]2CC[C@H]1N2C(=O)NCCNC(C)=O", "Potency": "inactive"}, {"compound": "COC(=O)[C@@H]1C(OC(=O)c2ccccc2)CC2CCC1N2C", "note": "(stereo not given in full)", "Potency": "inactive"}, {"compound": "COC(=O)C1=C(c2ccc3ccccc3c2)C[C@@H]2CC[C@H]1N2C(=O)NCCO", "Potency": "inactive"}, {"compound": "COC(=O)C1=C(c2ccc(F)cc2OCc2ccccc2)C[C@@H]2CC[C@H]1N2C(=O)NCc1ccc(OC)c(OC)c1", "Potency": "inactive"}, {"compound": "C[C@]12CCC3C(CC[C@H]4C[C@@H](O)CC[C@]34C)C1C[C@@H](O)[C@H]2O", "note": "(stereo not given in full)", "Potency": "inactive"}]}]}
